# This is one part of the list. A number with no mark means an inactive call. Rule as the data show it: active = activation above about 12%; inactive = the rest.
# Molecular target: Sphingosine 1-phosphate receptor 4 (Homo sapiens) (UniProt O95977)
# Assay: activators of human S1P4 signalling – cell-based, high throughput, confirmation (AID 1523);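 also: 0% = vehicle and 100% = full reference agonist response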
# Conditions: S1P4 agonist cell-based reporter assay; at 4.98 µM; hits give high values
# Chain of Sphingosine 1-phosphate receptor 4 (Homo sapiens) (O95977 whole entry, looked up): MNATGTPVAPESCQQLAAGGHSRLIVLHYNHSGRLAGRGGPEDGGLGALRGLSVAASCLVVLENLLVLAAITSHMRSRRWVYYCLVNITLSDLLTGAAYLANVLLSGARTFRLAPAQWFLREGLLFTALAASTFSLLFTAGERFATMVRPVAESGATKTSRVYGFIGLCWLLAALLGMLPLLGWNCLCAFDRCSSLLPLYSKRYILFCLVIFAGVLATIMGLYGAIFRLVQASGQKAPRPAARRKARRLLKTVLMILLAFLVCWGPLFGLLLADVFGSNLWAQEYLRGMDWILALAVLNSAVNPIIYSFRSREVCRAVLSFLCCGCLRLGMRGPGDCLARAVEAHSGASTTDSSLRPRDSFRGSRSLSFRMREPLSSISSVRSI
smiles,measurement,value
CC(C)N(CC#CCC1(O)c2ccccc2-c2ccccc21)C(C)C,activation,-2.04%

# Source: PubChem BioAssay AID1523 (The Scripps Research Institute Molecular Screening Center, 2009)
